We go through five compounds from ChEMBL document CHEMBL3988442, “University of Dundee, Small-Polar-MMV Screening Library” (2021).

For part of these data: Results with a measured potency or affinity are listed apart. A value given as a limit tells only on which side of the number the result lay.

Assay [1] deals with T1, Methionyl-tRNA synthetase, putative (Leishmania donovani (strain BPK282A1)) (UniProt E9BF75).
T1 sequence (whole entry): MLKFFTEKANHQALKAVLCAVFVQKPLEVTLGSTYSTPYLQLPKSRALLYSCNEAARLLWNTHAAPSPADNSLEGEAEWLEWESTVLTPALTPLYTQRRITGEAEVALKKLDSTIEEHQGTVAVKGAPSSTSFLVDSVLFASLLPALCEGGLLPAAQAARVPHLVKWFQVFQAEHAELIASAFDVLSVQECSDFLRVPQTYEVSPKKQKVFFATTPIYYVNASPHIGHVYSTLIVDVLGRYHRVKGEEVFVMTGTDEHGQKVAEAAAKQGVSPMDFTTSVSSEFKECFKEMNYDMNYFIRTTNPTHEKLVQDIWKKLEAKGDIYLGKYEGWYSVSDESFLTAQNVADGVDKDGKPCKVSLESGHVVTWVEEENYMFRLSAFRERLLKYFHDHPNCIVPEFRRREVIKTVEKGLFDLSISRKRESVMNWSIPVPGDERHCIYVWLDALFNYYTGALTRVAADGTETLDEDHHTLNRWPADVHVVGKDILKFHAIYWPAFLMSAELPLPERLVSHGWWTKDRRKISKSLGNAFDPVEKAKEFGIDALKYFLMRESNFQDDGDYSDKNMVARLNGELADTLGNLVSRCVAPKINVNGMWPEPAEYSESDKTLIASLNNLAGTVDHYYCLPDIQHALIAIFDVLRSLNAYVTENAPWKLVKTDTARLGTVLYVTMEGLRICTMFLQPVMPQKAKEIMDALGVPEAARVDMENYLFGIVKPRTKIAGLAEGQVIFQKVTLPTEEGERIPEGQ
In words: Leishmania donovani Methionine tRNA synthetase (LdMetRS):v7. Dose response assay. It counts as functional. Set-up: conc 80 nM, time 150 minutes.

In assay [2] the target is AMP-activated protein kinase, AMPK (Homo sapiens) (UniProt P54646+O43741+P54619+Q9UGJ0+Q9Y478+Q13131+Q9UGI9). In words: AMP-dependent Kinase enzyme assay. An in vitro enzyme assay that detects ADP turnover that is directly proportional to AMPK activity. This uses naive AMPK that is activated during the assay with MK-8722. It counts as functional. Set-up: scale not given: direction of the effect not stated beside the values. The settings on record: 30 µM.

Assay [3] addresses Protein translocase subunit SecA (Escherichia coli (strain K12)) (UniProt P10408). In words: Assay to Identify E. coli SecA ATPase Inhibitors. The format is functional. On the set-up: scale not given: direction of the effect not stated beside the values. The settings on record: 30 µM.
The target in assay [4] is T2, Ubiquitin-activating enzyme e1, putative (Leishmania donovani (strain BPK282A1)) (UniProt E9BSI1).
T2 sequence (whole entry): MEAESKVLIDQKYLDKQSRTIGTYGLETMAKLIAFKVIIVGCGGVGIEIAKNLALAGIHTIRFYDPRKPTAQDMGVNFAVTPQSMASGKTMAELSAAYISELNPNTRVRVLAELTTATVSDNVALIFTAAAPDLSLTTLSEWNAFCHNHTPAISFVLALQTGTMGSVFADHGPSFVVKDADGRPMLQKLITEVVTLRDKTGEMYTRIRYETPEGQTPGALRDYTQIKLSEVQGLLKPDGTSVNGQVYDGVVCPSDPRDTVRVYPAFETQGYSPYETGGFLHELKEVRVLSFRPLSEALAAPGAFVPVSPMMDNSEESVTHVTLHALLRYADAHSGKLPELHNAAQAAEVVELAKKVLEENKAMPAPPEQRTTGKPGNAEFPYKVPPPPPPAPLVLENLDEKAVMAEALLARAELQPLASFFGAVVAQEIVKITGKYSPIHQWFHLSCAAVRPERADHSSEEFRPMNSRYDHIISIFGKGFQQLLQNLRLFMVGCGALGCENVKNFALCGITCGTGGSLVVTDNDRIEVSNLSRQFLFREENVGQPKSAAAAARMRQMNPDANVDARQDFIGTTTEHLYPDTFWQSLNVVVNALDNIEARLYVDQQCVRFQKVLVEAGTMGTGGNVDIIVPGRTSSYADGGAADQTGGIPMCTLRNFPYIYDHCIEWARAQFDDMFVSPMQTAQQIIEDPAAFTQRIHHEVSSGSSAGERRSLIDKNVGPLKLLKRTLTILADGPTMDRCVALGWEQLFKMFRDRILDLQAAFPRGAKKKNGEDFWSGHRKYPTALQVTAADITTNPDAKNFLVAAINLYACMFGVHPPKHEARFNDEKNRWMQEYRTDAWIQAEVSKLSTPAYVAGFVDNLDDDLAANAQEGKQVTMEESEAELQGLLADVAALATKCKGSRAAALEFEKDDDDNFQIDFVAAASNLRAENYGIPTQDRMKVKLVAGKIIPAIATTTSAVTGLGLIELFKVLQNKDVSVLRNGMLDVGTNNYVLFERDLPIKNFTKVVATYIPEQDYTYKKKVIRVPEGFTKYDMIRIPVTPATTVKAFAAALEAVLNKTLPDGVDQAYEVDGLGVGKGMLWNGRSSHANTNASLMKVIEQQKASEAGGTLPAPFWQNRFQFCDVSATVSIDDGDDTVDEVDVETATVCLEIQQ
Put plainly: Leishmania donovani Ubiquitin Activating Enzyme (LdE1). The format is functional. Set-up: scale not given: direction of the effect not stated beside the values. The settings on record: 30 µM.

The target in assay [5] is Sialic acid-binding Ig-like lectin 9 (Homo sapiens) (UniProt Q9Y336). In words: Hs-Siglec9 ALPHAscreen SOP 20170721. Set-up: scale not given: direction of the effect not stated beside the values. The settings on record: 10 µM.
Sialic acid-binding Ig-like lectin 9 (Homo sapiens), sequence (Q9Y336 whole entry): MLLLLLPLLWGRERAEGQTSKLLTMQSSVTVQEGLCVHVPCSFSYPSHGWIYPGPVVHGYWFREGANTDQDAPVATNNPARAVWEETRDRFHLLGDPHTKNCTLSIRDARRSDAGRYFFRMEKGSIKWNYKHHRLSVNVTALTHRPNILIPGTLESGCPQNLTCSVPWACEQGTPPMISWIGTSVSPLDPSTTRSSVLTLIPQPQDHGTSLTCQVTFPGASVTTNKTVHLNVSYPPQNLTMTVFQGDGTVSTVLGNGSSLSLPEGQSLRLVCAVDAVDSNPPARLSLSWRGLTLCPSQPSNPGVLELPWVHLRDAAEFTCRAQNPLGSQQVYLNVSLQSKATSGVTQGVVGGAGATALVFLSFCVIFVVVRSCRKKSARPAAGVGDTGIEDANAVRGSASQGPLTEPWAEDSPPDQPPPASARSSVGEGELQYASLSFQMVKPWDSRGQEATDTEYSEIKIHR
The next assay has as its system Trypanosoma cruzi. In words: Trypanosoma cruzi phosphomannomutase and mannose-1-phosphate guanylyltransferase assay. It counts as functional. The settings on record: 10 µM. Set-up: scale not given: direction of the effect not stated beside the values.
The target in assay [6] is T3, Arginase-2, mitochondrial (Homo sapiens) (UniProt P78540).
T3 sequence (whole entry): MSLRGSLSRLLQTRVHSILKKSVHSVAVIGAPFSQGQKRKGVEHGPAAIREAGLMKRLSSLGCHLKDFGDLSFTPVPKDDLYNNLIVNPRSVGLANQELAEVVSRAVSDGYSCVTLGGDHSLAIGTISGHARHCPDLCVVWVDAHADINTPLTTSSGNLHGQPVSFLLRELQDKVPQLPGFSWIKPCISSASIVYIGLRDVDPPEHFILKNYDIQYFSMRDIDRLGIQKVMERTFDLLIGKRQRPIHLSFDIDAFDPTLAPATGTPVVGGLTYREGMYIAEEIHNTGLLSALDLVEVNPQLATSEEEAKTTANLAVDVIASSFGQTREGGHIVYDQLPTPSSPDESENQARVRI
In words: in vitro enzyme assay to detect the production of urea directly proportional to the activity of Arginase II. The format is functional. On the set-up: scale not given: in the data most compounds retested in dose-response had high values.

In assay [7] the target is T4, Proteasome subunit beta (Trypanosoma cruzi) (UniProt O96673).
T4 sequence (whole entry): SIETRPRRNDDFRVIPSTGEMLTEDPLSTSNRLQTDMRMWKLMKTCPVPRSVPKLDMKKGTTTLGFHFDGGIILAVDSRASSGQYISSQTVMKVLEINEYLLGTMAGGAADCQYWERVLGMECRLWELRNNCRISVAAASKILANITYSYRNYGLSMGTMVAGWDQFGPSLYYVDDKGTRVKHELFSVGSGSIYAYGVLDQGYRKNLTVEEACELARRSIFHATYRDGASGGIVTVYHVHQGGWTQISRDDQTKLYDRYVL
Put plainly: Trypanosoma cruzi proteasome chymotrypsin-like activity (TcProtChymo) assay. Set-up: scale not given: in the data most compounds retested in dose-response had high values. It counts as functional. The settings on record: 9.37 µM.

The species entered for another assay is Homo sapiens. Put plainly: To identify inhibition of the IFN signalling (Jak-Stat) pathway via expression of an eGFP reporter gene under the control of an IFN-stimulated response element (ISRE) containing MxA promoter. The format is functional. On the set-up: scale not given: direction of the effect not stated beside the values. The settings on record: 30 µM.

Assay [8] addresses T5, Tyrosyl-tRNA synthetase, putative (Trypanosoma cruzi (strain CL Brener)) (UniProt Q4DSP6).
T5 sequence (whole entry): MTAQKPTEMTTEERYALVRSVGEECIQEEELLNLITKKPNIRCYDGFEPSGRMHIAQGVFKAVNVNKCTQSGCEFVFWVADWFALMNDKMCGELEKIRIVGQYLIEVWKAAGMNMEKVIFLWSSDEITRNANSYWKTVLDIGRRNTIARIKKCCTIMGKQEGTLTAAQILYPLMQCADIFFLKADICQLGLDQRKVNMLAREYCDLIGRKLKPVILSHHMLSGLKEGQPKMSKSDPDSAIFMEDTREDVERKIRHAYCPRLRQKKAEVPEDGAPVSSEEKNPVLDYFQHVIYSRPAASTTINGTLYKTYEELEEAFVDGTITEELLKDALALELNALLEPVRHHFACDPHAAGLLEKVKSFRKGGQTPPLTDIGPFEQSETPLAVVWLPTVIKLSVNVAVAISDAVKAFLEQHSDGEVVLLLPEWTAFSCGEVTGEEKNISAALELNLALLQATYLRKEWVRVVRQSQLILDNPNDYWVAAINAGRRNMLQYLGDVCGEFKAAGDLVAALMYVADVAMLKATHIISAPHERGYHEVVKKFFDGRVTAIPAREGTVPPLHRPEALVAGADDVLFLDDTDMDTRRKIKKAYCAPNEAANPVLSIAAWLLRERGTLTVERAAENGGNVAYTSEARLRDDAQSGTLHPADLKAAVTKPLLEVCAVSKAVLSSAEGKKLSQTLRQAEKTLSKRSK
In words: Trypanosoma cruzi tyrosyl tRNA synthetase (TcYRS) _High Tyrosine SOP. The format is functional. Set-up: scale not given: in the data most compounds retested in dose-response had high values. The settings on record: 30 µM.

The target in assay [9] is T5, Tyrosyl-tRNA synthetase, putative (Trypanosoma cruzi (strain CL Brener)). In words: Trypanosoma cruzi tyrosyl tRNA synthetase (TcYRS) SOP. Set-up: scale not given: direction of the effect not stated beside the values. The settings on record: 30 µM. It counts as functional.
Assay [10] addresses Chromo domain-containing protein 1 (Saccharomyces cerevisiae (strain ATCC 204508 / S288c) (Baker's yeast)) (UniProt P32657). In words: ScCHD-1 Enzyme Inhibition Assay. On the set-up: scale not given: in the data most compounds retested in dose-response had high values. The format is functional. The settings on record: 30 µM.

Chromo domain-containing protein 1 (Saccharomyces cerevisiae (strain ATCC 204508 / S288c) (Baker's yeast)), sequence (P32657 whole entry, the tested form may be a part): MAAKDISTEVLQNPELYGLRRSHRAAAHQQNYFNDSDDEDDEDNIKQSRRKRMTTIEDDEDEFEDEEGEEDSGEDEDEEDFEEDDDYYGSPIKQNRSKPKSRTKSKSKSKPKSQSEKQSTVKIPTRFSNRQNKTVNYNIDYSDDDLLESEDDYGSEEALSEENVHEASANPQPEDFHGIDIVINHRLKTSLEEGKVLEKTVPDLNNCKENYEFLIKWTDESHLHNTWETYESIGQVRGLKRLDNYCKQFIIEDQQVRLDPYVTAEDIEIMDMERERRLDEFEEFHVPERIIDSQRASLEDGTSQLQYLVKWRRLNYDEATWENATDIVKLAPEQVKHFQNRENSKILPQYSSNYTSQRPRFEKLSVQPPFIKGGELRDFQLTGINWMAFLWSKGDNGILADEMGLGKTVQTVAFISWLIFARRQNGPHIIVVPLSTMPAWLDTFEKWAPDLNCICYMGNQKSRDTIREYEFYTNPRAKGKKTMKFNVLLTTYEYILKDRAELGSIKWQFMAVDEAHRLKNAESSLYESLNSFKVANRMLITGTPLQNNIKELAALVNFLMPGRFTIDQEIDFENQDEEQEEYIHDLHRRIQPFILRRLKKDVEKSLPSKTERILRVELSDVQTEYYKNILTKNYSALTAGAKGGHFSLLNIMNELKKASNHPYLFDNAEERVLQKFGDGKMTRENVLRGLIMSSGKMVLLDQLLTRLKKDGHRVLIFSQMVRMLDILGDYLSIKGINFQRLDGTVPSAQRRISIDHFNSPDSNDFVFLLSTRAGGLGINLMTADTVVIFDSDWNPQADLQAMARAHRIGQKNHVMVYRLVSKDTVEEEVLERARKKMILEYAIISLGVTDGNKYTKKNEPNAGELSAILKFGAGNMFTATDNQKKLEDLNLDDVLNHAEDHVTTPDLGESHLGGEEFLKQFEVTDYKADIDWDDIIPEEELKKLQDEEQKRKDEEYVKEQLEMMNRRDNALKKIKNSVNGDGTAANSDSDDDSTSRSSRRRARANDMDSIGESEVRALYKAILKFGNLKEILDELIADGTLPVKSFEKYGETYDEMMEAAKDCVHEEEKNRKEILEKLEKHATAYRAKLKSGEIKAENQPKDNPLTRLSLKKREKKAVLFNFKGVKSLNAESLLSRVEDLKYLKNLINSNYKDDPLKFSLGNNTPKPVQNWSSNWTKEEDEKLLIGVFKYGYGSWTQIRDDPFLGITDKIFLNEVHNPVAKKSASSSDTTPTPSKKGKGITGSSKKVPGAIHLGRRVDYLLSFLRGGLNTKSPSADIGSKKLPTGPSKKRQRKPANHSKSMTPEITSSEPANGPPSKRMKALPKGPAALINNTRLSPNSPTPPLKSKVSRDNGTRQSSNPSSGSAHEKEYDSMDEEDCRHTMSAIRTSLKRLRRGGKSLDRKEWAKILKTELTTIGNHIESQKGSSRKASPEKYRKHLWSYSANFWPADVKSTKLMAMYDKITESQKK
Protein translocase subunit SecA (Escherichia coli (strain K12)), sequence (P10408 whole entry): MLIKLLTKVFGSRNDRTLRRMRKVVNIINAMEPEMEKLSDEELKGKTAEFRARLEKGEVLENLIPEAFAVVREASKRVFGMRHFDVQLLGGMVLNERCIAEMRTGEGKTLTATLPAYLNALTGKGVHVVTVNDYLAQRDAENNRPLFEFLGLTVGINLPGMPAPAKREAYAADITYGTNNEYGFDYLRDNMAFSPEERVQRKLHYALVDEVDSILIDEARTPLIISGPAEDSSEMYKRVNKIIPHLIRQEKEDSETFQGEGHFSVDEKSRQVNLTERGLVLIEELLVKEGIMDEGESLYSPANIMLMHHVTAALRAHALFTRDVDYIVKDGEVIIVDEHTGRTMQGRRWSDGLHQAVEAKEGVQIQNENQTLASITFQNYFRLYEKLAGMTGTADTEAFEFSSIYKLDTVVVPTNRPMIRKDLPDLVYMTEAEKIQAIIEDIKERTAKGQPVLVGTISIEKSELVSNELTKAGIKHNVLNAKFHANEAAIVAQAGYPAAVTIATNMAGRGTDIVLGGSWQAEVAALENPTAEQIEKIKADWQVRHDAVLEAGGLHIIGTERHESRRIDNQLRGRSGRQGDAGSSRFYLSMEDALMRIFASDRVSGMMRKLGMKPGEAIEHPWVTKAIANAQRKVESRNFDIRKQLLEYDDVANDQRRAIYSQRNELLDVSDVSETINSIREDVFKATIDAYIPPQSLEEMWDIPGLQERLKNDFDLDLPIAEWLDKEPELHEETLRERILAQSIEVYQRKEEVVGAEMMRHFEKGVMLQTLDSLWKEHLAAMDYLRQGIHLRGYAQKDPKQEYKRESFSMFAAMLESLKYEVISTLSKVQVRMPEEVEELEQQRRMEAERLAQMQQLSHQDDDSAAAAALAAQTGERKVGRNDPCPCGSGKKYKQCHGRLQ

Consider `Cc1nc(NCc2nnc(C)n2C)c2c(CC(C)C)csc2n1`, for which the PXC50 in assay [1] (MAX_EFFECT 10.70496084) and in assay [1] (MAX_EFFECT 13.5770235) was below 4 throughout. Also, the Percent Effect in [2] amounted to 1.71%.

In the case of `O=C(Cn1nc2c(cc1=O)CCCC2)N[C@@H](Cc1ccccc1)C(=O)O`, the Percent Effect in assay [3] is 0.621%; in assay [4] it was 9.33%; in assay [2], 0.52%; in [5] it was -1.3%; in the assay with Trypanosoma cruzi, 0.197%; in [6] (30 µM) it was 0.54%. The Percent Effect in assay [6] (33.3 µM) is 0.88%; in [7], 16.1%; in the assay listed under Homo sapiens it was 24.4%; in [8], 5.29%; in assay [9], 12.8%; in assay [10] it was -9.91%.

With `O=C(Cc1ccccn1)N1CCC2(CC1)CC(Oc1ccccn1)CO2` (stereo unspecified), the Percent Effect in assay [3] was -3.31%; in assay [4], 10.7%; in [2], 4.11%; in assay [5], 0.184%; in the assay on Trypanosoma cruzi, -1.18%; in [6] (30 µM) it was 2.7%. For the same compound, the Percent Effect was -5.36% in assay [6] (33.3 µM); 12.2% in [7]; 12.5% in the assay listed under Homo sapiens; 7.45% in assay [8]; 16.7% in assay [9]; -7.71% in [10].

As for `CCC(CO)NC(=O)c1ccc2ccc(N(C)CC3CC3)n2c1` (stereo unspecified), the PXC50 in assay [1] (MAX_EFFECT 27.99295775) and in assay [1] (MAX_EFFECT 39.42992874) was below 4 in each case. Besides, the Percent Effect in [3] was 3.49%; in [4], 3.9%; in assay [5] it was 0.399%; in the assay with Trypanosoma cruzi, 3.56%; in [6] (33.3 µM), 0.457%; in [7], 15.2%. The Percent Effect in the assay listed under Homo sapiens was 8.81%; in assay [8] it was 12.6%; in assay [9] it was 15%; in [10], -3.69%.

As to `CNC(=O)[C@H]1C[C@@H]2CN(C(=O)c3cscn3)C[C@@H]2N1S(C)(=O)=O`, the Percent Effect was -2.22% in assay [3]; 5.33% in [4]; 0.103% in assay [2]; 9.01% in assay [5]; -4.05% in the assay on Trypanosoma cruzi; 4.87% in assay [6] (30 µM). The Percent Effect in assay [6] (33.3 µM) is -27.1%; in assay [7], 5.64%; in the assay listed under Homo sapiens, -13%; in assay [8], 4.17%; in [9] it was -52.5%; in assay [10] it was -3.61%.
